# Results: PubChem BioAssay (NCATS)
# Results filed as inconclusive are left out. Entries that show only a call come without a potency. The source made the active and inactive calls. Unless noted, calls come from the whole dose curve; as a rule, active = well fitted curve in the direction sought with a large enough effect; inconclusive = small, poorly fitted or top-dose-only effect, or another doubt; inactive = no such curve, though single readings can be large; an effect the other way counts as inactive or inconclusive.
# Assays:
# [1] = AP1 Signaling Pathway (AID 357; active = well fitted curve in either direction with a large enough effect, not every such curve was filed as active;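 note: ME-180 reporter cells stimulated with EGF at its EC50 level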)
# Summary of the method: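 Beta-lactamase reporter under AP-1 response element, ME-180 background. Stimulus: EC50 EGF. Compound exposure 5 h, 37 °C. Detection: CCF4, 2.5 h RT, 460/530 nm. Values: AC50 from titration.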
# [2] = biological target: Cytochrome P450 1A2 (Homo sapiens) (UniProt P05177); assay: p450-cyp1a2 (AID 410; calls by dose curve)
# Summary of the method: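 Human CYP1A2 (20nM) demethylated Luciferin-ME at its Km (100uM) in 100mM KPO4. After 10 min compound preincubation, NADPH regeneration ran the reaction 60 min at room temperature. Luciferin was read by luminescence, normalized to 57 uM furafylline.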
# [3] = NFAT Signaling Pathway (AID 444; active = well fitted curve in either direction with a large enough effect, not every such curve was filed as active;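 note: carbachol stimulus at about its EC50 of 1 µM final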); conditions: Jurkat NFAT-bla M1, carbachol, beta-lactamase ratio, 5 h; at 17.2 µM (top of the series) unless noted
# Summary of the method: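 Jurkat cells with NFAT-driven β-lactamase reporter and co-expressed M1 receptor, stimulated with carbachol (final 1 uM, ~EC50), compound titration, 5 h at 37 °C. CCF4 loaded 1 h at RT; 460/530 nm ratio gave %activity and AC50.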
# [4] = Stat Signaling Pathway (AID 446; active = well fitted curve in either direction with a large enough effect, not every such curve was filed as active;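 note: ME-180 cervical cancer cells given 40 pM IL-6 alongside compound; SIE-controlled beta-lactamase reporter measured as 460/530 nm FRET emission ratio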)
# Summary of the method: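 ME-180 cells carrying a SIE-driven beta-lactamase reporter are stimulated with 40 pM IL-6 for 5 h at 37C in the presence of compound. The 460/530 nm FRET substrate ratio is read after 2.5 h at RT. Data are normalised to 300 pM IL-6 and to 125 nM JAK inhibitor controls.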
# [5] = biological target: Glucocorticoid receptor (Homo sapiens) (UniProt P04150); assay: GR-GFP Redistribution (AID 450;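 active = compounds whose dose series gives a full or clear partial fitted curve of increased nuclear translocation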; note: potency is the fitted concentration of half-maximal effect); conditions: U2OS GR-GFP nuclear translocation, laser cytometry, 2 h
# [6] = biological target: Glucocorticoid receptor (Homo sapiens) (UniProt P04150); assay: GR-EFC Redistribution (AID 451; calls by dose curve; note: potency is the fitted concentration of half-maximal effect); conditions: CHO-K1 GR-EFC translocation, beta-gal luminescence, 2 h
# Summary of the method: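 CHO-K1 cells expressing nuclear EA and GR-ED fragments of b-gal; compounds titrated up to 46 uM final, 2 h at 37 C. GR nuclear translocation read as complemented b-gal luminescence after 1 h RT detection.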
# [7] = biological target: Mitogen-activated protein kinase 10 (Mus musculus) (UniProt Q61831); assay: JNK3 AlphaScreen Assay (AID 530; active = well fitted curve in either direction with a large enough effect, not every such curve was filed as active;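 note: kinase came from lysate of stimulated human HepG2 cells; signal reports phosphorylation of biotinylated GST-cJun 1-79 at Ser73 with 10 µM ATP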)
# Summary of the method: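 qHTS format: compounds tested as titrations against IL-1beta/TNF-alpha-activated HepG2 lysate JNK3 with biotin-GST-cJun substrate and 10 uM ATP at room temperature. Loss of anti-phospho-cJun AlphaScreen signal indicates inhibition.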
# [8] = biological target: 3',5'-cyclic-AMP phosphodiesterase 4B (Homo sapiens) (UniProt Q07343); assay: qHTS Assay for Inhibitors of PDE-IV (AID 607; active = well fitted activation curve with a large enough effect in the main read-out, with a control signal flat, not every such curve was filed as active)
# Summary of the method: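 HEK293 ACTOne cells with CNG channel (1000/well), endogenous PDE4; membrane potential dye, compounds up to 22.9 uM final. Fluorescence Ex 535/Em 590; RO 20-1724 (100 uM final) as reference.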
# [9] = qHTS Assay for Lipid Storage Modulators (AID 1519; calls by dose curve); conditions: Drosophila S3 cells, BODIPY lipid droplet/cell ratio, laser cytometry, cells loaded with oleic acid; for activity change, negative = inhibition: at 25.7 µM (top of the series)
# Summary of the method: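 Cells seeded at 5,000 per well were treated with compounds over a concentration series and loaded with oleic acid (400 uM, as added). Lipid droplet fluorescence (488 nm excitation, 500-530 nm channel) was read by laser-scanning cytometry and normalized to 20 uM Triacsin C.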
# [10] = biological target: Ubiquitin carboxyl-terminal hydrolase 1 (Homo sapiens) (UniProt O94782); assay: Inhibitors of USP1/UAF1: Pilot qHTS (AID 504865);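 note: rhodamine fluorescence freed from ubiquitin-rhodamine substrate followed over time; top concentration of the series differs between compounds; nearly all actives have a fitted effect of over 35% in size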
# Summary of the method: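 In 50mM HEPES pH 7.8 containing 0.5mM EDTA, 1mM TCEP, 0.1 mg/ml BSA and 0.01% Tween-20, 1nM USP1/UAF1 is exposed to compound for 15 min, then Ub-Rho (150nM final) is added and fluorescence is read over time.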
# [11] = biological target: ATP-dependent 6-phosphofructokinase (Trypanosoma brucei brucei) (UniProt O15648); assay: qHTS Assay to Find Inhibitors of T. brucei phosphofructokinase: hit validation (AID 492961)
# Summary of the method: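 Luminescence from ADP-Glo reports ADP generated as T. brucei PFK (1.25 nM) phosphorylates 0.5 mM fructose-6-phosphate using 0.1 mM ATP. Reactions ran 45 min at room temperature, pH 8.0.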
# [12] = biological target: Luciferin 4-monooxygenase (Photinus pyralis) (UniProt P08659); assay: Biochemical firefly luciferase enzyme assay for NPC (AID 624030);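 note: purified P. pyralis luciferase at 10 nM with luciferin and ATP substrate; nearly all actives have a fitted effect of over 70% in size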
# Summary of the method: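 Purified P. pyralis luciferase at 10 nM in 50 mM Tris Acetate (final), luminescence read within 5 minutes of enzyme addition to compounds. Activity normalised to PTC124 versus DMSO; concentration-response curves classed by r2, magnitude and activity.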
# [13] = S16 Schwann cell viability assay (CellTiter-Glo assay) (AID 624031);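 note: cellular ATP luminescence as a viability measure; nearly all actives have a fitted effect of over 70% in size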
# Summary of the method: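 Luminescent ATP read-out (CellTiter-Glo) after 24 h compound exposure of native S16 rat Schwann cells at 37 °C. Signals were normalized between cell-free wells and DMSO-treated cells, set as 0% activity.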
# [14] = qHTS profiling for inhibitors of Plasmodium falciparum proliferation (AID 504749); note: nearly all actives have a fitted effect of over 60% in size; conditions: P. falciparum in erythrocytes, SYBR Green DNA, 72 h, at 12.8 µM (top of the series)
# Summary of the method: (§1)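 Readout was DNA-dye fluorescence from lysed cultures, ex 485/em 535 nm. Parasitized red cells had grown 72 h with compound; data scaled between 0.29 uM artemisinin and DMSO wells and corrected using vehicle-only plates.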
# C2A = assay: as above; conditions: P. falciparum in erythrocytes, SYBR Green DNA, 72 h; series mostly up to 12.8 µM
# Summary of the method: as §1
# CP191 = assay: as above; conditions: P. falciparum in erythrocytes, SYBR Green DNA, 72 h; series mostly up to 12.8 µM
# Summary of the method: as §1
# CP250 = assay: as above; conditions: P. falciparum in erythrocytes, SYBR Green DNA, 72 h; series mostly up to 12.8 µM
# Summary of the method: as §1
# FAB9 = assay: as above; conditions: P. falciparum in erythrocytes, SYBR Green DNA, 72 h; series mostly up to 12.8 µM
# Summary of the method: as §1
# JCK = assay: as above; conditions: P. falciparum in erythrocytes, SYBR Green DNA, 72 h; series mostly up to 12.8 µM
# Summary of the method: as §1
# SC27B = assay: as above; conditions: P. falciparum in erythrocytes, SYBR Green DNA, 72 h; series mostly up to 12.8 µM
# Summary of the method: as §1
# [15] = measured here: cell count channel max response
# [16] = measured here: lipid channel max response
# Chain of Cytochrome P450 1A2 (Homo sapiens) (P05177 whole entry, looked up): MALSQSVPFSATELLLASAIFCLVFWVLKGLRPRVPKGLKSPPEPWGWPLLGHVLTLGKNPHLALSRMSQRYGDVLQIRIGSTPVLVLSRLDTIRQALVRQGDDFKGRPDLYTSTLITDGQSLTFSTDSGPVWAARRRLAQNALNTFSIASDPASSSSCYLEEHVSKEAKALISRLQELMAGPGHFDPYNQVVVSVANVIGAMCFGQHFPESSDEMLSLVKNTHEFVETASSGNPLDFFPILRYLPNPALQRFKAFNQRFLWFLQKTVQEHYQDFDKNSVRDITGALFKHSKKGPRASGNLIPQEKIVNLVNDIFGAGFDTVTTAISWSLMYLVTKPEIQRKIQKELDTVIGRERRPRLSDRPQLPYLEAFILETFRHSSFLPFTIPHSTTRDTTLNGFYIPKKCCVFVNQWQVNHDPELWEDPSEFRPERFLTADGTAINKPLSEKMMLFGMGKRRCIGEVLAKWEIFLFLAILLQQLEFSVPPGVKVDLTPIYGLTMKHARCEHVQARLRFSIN
# Chain of Glucocorticoid receptor (Homo sapiens) (P04150 whole entry, looked up, the tested form may be a part): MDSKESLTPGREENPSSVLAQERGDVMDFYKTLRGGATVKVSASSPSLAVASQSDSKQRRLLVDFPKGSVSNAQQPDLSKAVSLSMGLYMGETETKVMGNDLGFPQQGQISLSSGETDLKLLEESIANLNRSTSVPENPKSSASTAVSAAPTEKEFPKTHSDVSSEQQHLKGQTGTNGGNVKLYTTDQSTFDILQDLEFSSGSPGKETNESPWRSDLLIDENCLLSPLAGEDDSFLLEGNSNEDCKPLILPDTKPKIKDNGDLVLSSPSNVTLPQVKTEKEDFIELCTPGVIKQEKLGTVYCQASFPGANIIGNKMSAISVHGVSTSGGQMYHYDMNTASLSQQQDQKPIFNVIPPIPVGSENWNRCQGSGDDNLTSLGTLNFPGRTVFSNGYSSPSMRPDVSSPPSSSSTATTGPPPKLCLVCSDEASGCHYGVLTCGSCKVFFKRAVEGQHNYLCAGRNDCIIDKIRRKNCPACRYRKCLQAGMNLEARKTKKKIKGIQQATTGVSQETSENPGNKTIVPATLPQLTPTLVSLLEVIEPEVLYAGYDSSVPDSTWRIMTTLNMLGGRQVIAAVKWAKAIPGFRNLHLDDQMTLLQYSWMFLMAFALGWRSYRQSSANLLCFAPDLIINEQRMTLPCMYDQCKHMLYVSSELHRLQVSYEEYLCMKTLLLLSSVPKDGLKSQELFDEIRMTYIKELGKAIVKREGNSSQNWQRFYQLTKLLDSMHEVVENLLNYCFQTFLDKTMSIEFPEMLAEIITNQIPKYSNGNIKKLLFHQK
# Chain of Ubiquitin carboxyl-terminal hydrolase 1 (Homo sapiens) (O94782 whole entry, looked up): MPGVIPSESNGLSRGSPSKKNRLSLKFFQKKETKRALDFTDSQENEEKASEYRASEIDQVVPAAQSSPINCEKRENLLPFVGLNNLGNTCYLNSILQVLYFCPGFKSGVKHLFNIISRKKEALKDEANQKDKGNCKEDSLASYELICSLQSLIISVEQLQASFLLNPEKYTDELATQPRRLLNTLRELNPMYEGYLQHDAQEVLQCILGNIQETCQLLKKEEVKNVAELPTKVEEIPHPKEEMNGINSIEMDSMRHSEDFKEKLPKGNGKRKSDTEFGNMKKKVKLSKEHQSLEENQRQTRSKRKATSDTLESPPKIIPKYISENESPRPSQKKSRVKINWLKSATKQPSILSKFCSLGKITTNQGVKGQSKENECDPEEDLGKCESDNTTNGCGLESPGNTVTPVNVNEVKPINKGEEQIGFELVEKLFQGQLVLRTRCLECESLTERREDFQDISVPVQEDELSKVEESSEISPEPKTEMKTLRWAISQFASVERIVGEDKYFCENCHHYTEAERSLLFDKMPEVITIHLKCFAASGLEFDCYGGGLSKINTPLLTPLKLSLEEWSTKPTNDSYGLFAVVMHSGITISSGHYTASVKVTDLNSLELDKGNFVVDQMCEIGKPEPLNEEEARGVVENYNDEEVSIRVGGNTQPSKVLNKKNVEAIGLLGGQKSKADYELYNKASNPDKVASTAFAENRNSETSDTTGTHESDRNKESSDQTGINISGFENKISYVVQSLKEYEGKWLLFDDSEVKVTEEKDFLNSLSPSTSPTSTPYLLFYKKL
# Chain of 3',5'-cyclic-AMP phosphodiesterase 4B (Homo sapiens) (Q07343 whole entry, looked up): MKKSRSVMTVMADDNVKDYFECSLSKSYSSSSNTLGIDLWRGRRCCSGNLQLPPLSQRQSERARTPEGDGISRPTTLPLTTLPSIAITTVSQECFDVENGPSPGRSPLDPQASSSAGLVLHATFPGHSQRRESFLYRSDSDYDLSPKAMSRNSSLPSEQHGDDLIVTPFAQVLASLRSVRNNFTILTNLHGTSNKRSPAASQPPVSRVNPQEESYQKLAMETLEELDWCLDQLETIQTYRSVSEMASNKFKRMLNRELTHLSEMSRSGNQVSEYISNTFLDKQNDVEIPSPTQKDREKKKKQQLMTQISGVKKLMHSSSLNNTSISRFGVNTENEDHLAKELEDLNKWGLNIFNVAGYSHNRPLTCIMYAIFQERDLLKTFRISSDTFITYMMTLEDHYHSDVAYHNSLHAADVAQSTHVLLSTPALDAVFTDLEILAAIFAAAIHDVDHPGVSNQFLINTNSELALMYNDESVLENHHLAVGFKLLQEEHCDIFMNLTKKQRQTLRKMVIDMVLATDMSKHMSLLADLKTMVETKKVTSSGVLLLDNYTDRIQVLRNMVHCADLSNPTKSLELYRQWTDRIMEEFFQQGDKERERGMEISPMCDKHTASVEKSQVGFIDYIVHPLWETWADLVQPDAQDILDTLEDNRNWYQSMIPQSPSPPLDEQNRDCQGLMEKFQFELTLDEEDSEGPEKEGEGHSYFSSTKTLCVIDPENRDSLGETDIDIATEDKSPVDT
# Chain of Luciferin 4-monooxygenase (Photinus pyralis) (P08659 whole entry, looked up): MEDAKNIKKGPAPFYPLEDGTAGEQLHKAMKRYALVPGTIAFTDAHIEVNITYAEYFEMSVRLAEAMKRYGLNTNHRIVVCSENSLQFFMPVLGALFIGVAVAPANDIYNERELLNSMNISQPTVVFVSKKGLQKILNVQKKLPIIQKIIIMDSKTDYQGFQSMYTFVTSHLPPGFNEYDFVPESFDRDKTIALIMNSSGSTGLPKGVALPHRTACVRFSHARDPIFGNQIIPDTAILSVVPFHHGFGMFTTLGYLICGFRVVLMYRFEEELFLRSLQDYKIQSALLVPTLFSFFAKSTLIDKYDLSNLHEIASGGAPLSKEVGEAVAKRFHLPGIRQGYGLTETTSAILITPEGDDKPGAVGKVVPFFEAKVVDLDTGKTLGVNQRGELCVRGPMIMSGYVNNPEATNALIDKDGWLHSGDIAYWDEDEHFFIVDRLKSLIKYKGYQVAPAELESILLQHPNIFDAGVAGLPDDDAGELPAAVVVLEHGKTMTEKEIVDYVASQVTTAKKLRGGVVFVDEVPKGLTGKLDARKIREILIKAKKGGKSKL
# Chain of ATP-dependent 6-phosphofructokinase (Trypanosoma brucei brucei) (O15648 whole entry, looked up): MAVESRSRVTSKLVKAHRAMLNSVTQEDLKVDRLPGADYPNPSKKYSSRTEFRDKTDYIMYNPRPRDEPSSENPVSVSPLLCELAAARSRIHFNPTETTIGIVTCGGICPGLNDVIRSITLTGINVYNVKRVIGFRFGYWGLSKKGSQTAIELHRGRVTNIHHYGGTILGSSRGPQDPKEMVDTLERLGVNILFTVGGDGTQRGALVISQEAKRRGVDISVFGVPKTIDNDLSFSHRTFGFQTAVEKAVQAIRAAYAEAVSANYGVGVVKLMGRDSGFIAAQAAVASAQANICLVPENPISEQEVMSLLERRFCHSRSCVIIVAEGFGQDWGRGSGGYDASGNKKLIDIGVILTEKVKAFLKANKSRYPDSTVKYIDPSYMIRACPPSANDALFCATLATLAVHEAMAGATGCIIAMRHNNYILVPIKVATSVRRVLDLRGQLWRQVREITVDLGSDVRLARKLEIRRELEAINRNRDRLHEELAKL
smiles,measurement,setting,value
C[C@@]12CC3CC(N)(C1)C[C@@](C)(C3)C2,outcome,[1],inactive
same,Potency,[2],inactive
same,"activity change, negative = inhibition",[3],-7.73% (inactive)
same,outcome,[4],inactive
same,Potency,[5],> 20.6 µM (inactive)
same,Potency,[6],> 20.6 µM (inactive)
same,Potency,[7],inactive
same,outcome,[8],inactive
same,"activity change, negative = inhibition",[9],-4.9% (inactive)
same,max response,[9]; [15],-3.32%
same,max response,[9]; [16],-3.78%
same,Potency,[10],inactive
NC(=O)N[C@H]1NC(=O)NC1=O,outcome,[1],inactive
same,Potency,[2],inactive
same,"activity change, negative = inhibition",[3],-6.77% (inactive)
same,outcome,[4],inactive
same,Potency,[5],> 20.6 µM (inactive)
same,Potency,[6],> 20.6 µM (inactive)
same,outcome,[8],inactive
same,"activity change, negative = inhibition",[9],-0.627% (inactive)
same,max response,[9]; [15],21.8%
same,max response,[9]; [16],17.1%
same,outcome,[11],inactive
same,Potency,[12],inactive
same,outcome,[13],inactive
same,"activity, negative = inhibition",[14]; parasite line A,2.27% (inactive)
same,"activity, negative = inhibition",[14]; parasite line B,16.7% (inactive)
same,Potency,C2A,inactive
same,Potency,CP191,inactive
same,Potency,CP250,inactive
same,Potency,FAB9,inactive
same,Potency,JCK,inactive
same,Potency,SC27B,inactive
C[C@]1(OC(=O)/C=C\c2ccccc2)C[C@@H](O)[C@@]2(O)C=CO[C@@H](O[C@H]3O[C@@H](CO)[C@@H](O)[C@@H](O)[C@@H]3O)[C@H]21,outcome,[1],inactive
same,Potency,[2],inactive
same,"activity change, negative = inhibition",[3],-11% (inactive)
same,outcome,[4],inactive
same,Potency,[5],> 20.6 µM (inactive)
same,Potency,[6],> 20.6 µM (inactive)
same,Potency,[7],inactive
same,outcome,[8],inactive
same,"activity change, negative = inhibition",[9],-2.22% (inactive)
same,max response,[9]; [15],-15.8%
same,max response,[9]; [16],-17.4%
same,Potency,[10],inactive
C[C@@H]1O[C@H](O[C@@H]2[C@@H](Oc3cc(O)c4c(c3)O[C@H](c3ccc(O)cc3)CC4=O)O[C@@H](CO)[C@@H](O)[C@H]2O)[C@@H](O)[C@H](O)[C@@H]1O,outcome,[1],inactive
same,Potency,[2],inactive
same,"activity change, negative = inhibition",[3],-5.97% (inactive)
same,outcome,[4],inactive
same,Potency,[5],> 20.6 µM (inactive)
same,Potency,[6],> 20.6 µM (inactive)
same,Potency,[7],inactive
same,outcome,[8],inactive
same,"activity change, negative = inhibition",[9],-1.64% (inactive)
same,max response,[9]; [15],-4.7%
same,max response,[9]; [16],-6.11%
same,Potency,[10],inactive
C[C@H]1[C@@H](O)[C@@H](C)\C=C/C=C\C=C/C=C\C=C/C=C\C=C/[C@@H](O[C@H]2O[C@@H](C)[C@@H](O)[C@@H](N)[C@@H]2O)C[C@@H]2O[C@](O)(C[C@@H](O)C[C@@H](O)[C@@H](O)CC[C@@H](O)C[C@@H](O)CC(=O)O[C@H]1C)C[C@@H](O)[C@H]2C(=O)O (stereo in doubt),outcome,[1],inactive
same,Potency,[2],inactive
same,"activity change, negative = inhibition",[3],-11.5% (inactive)
same,outcome,[4],inactive
same,Potency,[5],> 20.6 µM (inactive)
same,Potency,[6],> 20.6 µM (inactive)
same,Potency,[7],inactive
same,outcome,[8],inactive
same,"activity change, negative = inhibition",[9],3.52% (inactive)
same,max response,[9]; [15],0.724%
same,max response,[9]; [16],3.85%
same,Potency,[10],inactive
Cc1ccccc1N1C(=O)c2cc(S(N)(=O)=O)c(Cl)cc2N[C@H]1C,outcome,[1],inactive
same,Potency,[2],inactive
same,"activity change, negative = inhibition",[3],1.02% (inactive)
same,outcome,[4],inactive
same,Potency,[5],> 20.6 µM (inactive)
same,Potency,[6],> 20.6 µM (inactive)
same,Potency,[7],inactive
same,outcome,[8],inactive
same,"activity change, negative = inhibition",[9],0.988% (inactive)
same,max response,[9]; [15],-3.14%
same,max response,[9]; [16],-3.66%
same,Potency,[10],inactive
CC(=O)OCC(=O)[C@@]1(O)CC[C@@H]2[C@H]3CCC4=CC(=O)C=C[C@]4(C)[C@]3(F)[C@@H](O)C[C@@]21C,outcome,[1],inactive
same,Potency,[2],inactive
same,"activity change, negative = inhibition",[3],-2.98% (inactive)
same,outcome,[4],inactive
same,Potency,[5],0.00326 µM (active)
same,Potency,[6],0.035 µM (active)
same,Potency,[7],inactive
same,outcome,[8],inactive
same,"activity change, negative = inhibition",[9],0.563% (inactive)
same,max response,[9]; [15],15.5%
same,max response,[9]; [16],-0.686%
same,outcome,[11],inactive
same,Potency,[10],inactive
same,Potency,[12],inactive
same,outcome,[13],inactive
same,"activity, negative = inhibition",[14]; parasite line A,-3.89% (inactive)
same,"activity, negative = inhibition",[14]; parasite line B,16% (inactive)
same,Potency,C2A,inactive
same,Potency,CP191,inactive
same,Potency,CP250,inactive
same,Potency,FAB9,inactive
same,Potency,JCK,inactive
same,Potency,SC27B,inactive
